The text below walks through data of PubChem BioAssay (Tox21).

SMILES strings stand for the structures. Values joined by “and” are separate entries in the source; they are usually repeats but may differ in a detail not shown here. Identical values can stand only once. Inconclusive results are not listed. Where a call stands in place of a potency, no number is given. Where a structure was tested more than once in an assay, its records may differ in their call. Active and inactive are the calls of the source. The call rests on the fitted dose curve; in most records, active means well fitted cell-killing curve with a large enough effect in the repeat runs; inconclusive means weak or mixed curves, or effect the other way; inactive means no such curve, though single readings can be large or run the other way.
Potency means the concentration at half of the fitted maximal effect.

This test can be described thus: qHTS assay to identify small molecule agonists of the RXR signaling pathway - cell viability counter screen (AID 1159529). Further: nearly all actives have a fitted effect of over 50% in size. The note with it: RXR-alpha-bla HEK293T viability, CellTiter-Glo, 16 h; series mostly up to 76.8 µM; activity change, negative = cytotoxicity: at the top concentration. An excerpt:
National Center for Advancing Translational Sciences [NCATS]
NIH Chemical Genomics Center [NCGC]
U.S. Environmental Protection Agency [EPA]
National Institutes of Environmental Health Sciences [NIEHS]
National Toxicology Program [NTP]
U.S. Food and Drug Administration [FDA]
The Retinoid X receptor (RXR), a nuclear hormone receptor expressed in liver, spleen, placenta, epidermis, central nervous system. These receptors are able to form homo and heterodimers with other nuclear receptors and due to this heterodimerizing ability, RXR functions as master regulators producing diverse physiological effects. Three subtypes of RXR exist; alpha, beta and gamma. Retinoid X receptor alpha (RXR-alpha) has potential roles in metabolic signaling pathways, skin alopecia, dermal cysts, cardiac development, insulin sensitization etc. Therefore screening environmental chemicals on RXR-alpha signaling can be used for the studies focused on such therapeutic applications. For quantification of RXR-alpha ligands signaling, GeneBLAzer RXR alpha-UAS-bla HEK 293T (Life Technologies, Carlsbad, CA) cells containing a beta-lactamase reporter-gene under control of Retinoid X receptor-alpha response element were used to screen Tox21 10K library. The cytotoxicity of the Tox21 compound library against the RXR-alpha HEK 293T cell line was tested in parallel by measuring cell viability using CellTiter-Glo assay (Promega Corporation, Madison, WI) in the same wells.
Tox21 Assay Protocol Summary:
RXR-alpha HEK 293T cells were dispensed at 2,000 cells/6 uL of assay medium containing 2% charcoal-stripped FBS using a Multidrop Combi (ThermoFisher Scientific, Waltham, MA) dispenser. The assay was performed in black wall/clear-bottom 1536-well plates (Greiner Bio-One North America Inc. Monroe, NC). Tetraoctyl ammonium bromide was used as a positive control in the cytotoxicity screen. After the assay plates were incubated at 37 C and 5% CO2 for 5 hr, 23 nL of compounds dissolved in DMSO, positive control or DMSO only were transferred to the assay plate by a Pintool station (Kalypsys, San Diego, CA). The assay plates were incubated at 37 C and 5% CO2 for 16 hr. One uL of LiveBLAzer B/G FRET substrate (Life Technologies) was added using a Flying Reagent Dispenser (FRD) (Aurora Discovery, San Diego, CA) and the plates were incubated at room temperature for 2 hr. Fluorescence intensity (405 nm excitation, 460/530 nm emission) was measured using an Envision plate reader (PerkinElmer, Shelton, CT). For cytotoxicity, 4 uL/well of CellTiter-Glo reagent was added into the assay plates using an FRD. After 30 min incubation at room temperature, the luminescence intensity was measured using a ViewLux plate reader (PerkinElmer).
In general terms: qHTS replaces the single test concentration by a dilution series.
Regarding `O=C(O)CCCCCCCCCCCC(=O)O`, the Potency entry was “inactive”.
With `CN(C)CCCN1c2ccccc2Sc2ccc(Cl)cc21`, the Potency was 43.6 µM (active).
On the same count and under the same terms, with `Cc1ccc([N+](=O)[O-])c(C)c1` the figure was 24.6 µM (active) and inactive.
Regarding `CCO[Si](CCCNC(N)=O)(OCC)OCC`, the “activity change, negative = cytotoxicity” value was 0.234% (inactive).
On to `CCC/C=C/C=O`, for which the Potency result was “inactive”.
On the same count and under the same terms, with `O=C(CCCN1CCC(O)(c2ccc(Cl)cc2)CC1)c1ccc(F)cc1` the figure was 27.5 µM (active) and inactive; with `CN1CCOCC1`, “inactive”; with `Nc1ccc(O)c(N)c1`, “inactive”.
The same measure, in the same setting: with `CC(=O)Nc1ccc2c(c1)Cc1cc(NC(C)=O)ccc1-2` the entry was “inactive”; with `CN(C)/N=N/c1nc[nH]c1C(N)=O`, “inactive”.
Still for that read-out and setting: the same measure for `OC[C@@H](O)[C@@H](O[C@@H]1O[C@H](CO)[C@H](O)[C@H](O)[C@H]1O)[C@H](O)[C@@H](O)CO`: “inactive”.
Take `C[C@]12CC[C@@H]3c4ccc(O)cc4CC[C@H]3[C@@H]1CC[C@@H]2O`: the Potency result was “inactive”.
Still for that read-out and setting: the same measure for `C[C@]12CC[C@@H]3c4ccc(O)cc4CC[C@H]3[C@@H]1CC[C@H]2O`: “inactive”.
As for `CCCCCCCCCCCCCO`, the “activity change, negative = cytotoxicity” value was -1.89% (inactive).
In the case of `Cc1ccc(C)c(O)c1`, the Potency result was “inactive”.
Regarding `CCCCCCCC/C=C\CCCCCCCC(=O)O`, the Potency entry was “inactive”.
Still for that read-out and setting: with `NCCN` the entry was “inactive”.
Same read-out and setting: with `c1ccc2c(c1)[nH]c1ccccc12` the entry was “inactive”.
In the case of `CCC(=O)O[C@H]1[C@H](O[C@@H]2[C@@H](C)[C@H](O[C@H]3C[C@@](C)(OC)[C@@H](O)[C@H](C)O3)[C@@H](C)C(=O)O[C@H](CC)[C@@](C)(O)[C@H](O)[C@@H](C)C(=O)[C@H](C)C[C@@]2(C)O)O[C@H](C)C[C@@H]1N(C)C`, the “activity change, negative = cytotoxicity” value was -6.68% [at 35.3 µM] (inactive).
Take `C=CN1CCCC1=O`: the Potency entry is “inactive”.
Consider `Oc1ccc(C(c2ccc(O)cc2)C(Cl)(Cl)Cl)cc1`, for which the “activity change, negative = cytotoxicity” value is -18% (inactive).
For the molecule `c1ccc2c(c1)ccc1ncccc12`, the Potency result is “inactive”.
On to `COc1ccc(C(=O)c2ccccc2O)c(O)c1`, for which the Potency result is “inactive”.
Regarding `CC(=O)Oc1ccc(C(c2ccc(OC(C)=O)cc2)c2ccccn2)cc1`, the Potency result was “inactive”.
Regarding `Cc1ccc(C(C)(C)C)cc1`, the Potency result was “inactive”.
Still for that read-out and setting: with `ClC/C=C/CCl` the entry was “inactive”; with `CNC[C@H](O)c1ccc(O)c(O)c1`, “inactive”; with `CCOC(=O)C(C)Oc1ccc(Oc2cnc3cc(Cl)ccc3n2)cc1` (stereo not given), “inactive”.
Take `CCCCCC=O`: the Potency result was “inactive”.
As for `CC(C)[N+](C)(CCOC(=O)C1c2ccccc2Oc2ccccc21)C(C)C`, the Potency result is “inactive”.
For the molecule `NC[C@H](O)c1ccc(O)c(O)c1`, the Potency entry is “inactive”.
For the molecule `C=CC(=O)OCCCC`, the Potency result was “inactive”.
On the same count and under the same terms, the same measure for `C=C[C@@]1(C)CC(=O)[C@]2(O)[C@@]3(C)[C@@H](O)CCC(C)(C)[C@@H]3[C@H](O)[C@H](OC(C)=O)[C@@]2(C)O1`: 11 µM (active) and 7.56 µM (active); for `[O-]/[N+](=N\O)c1ccccc1`: “inactive”.
`Oc1c(Cl)ccc(Cl)c1Cl`: the “activity change, negative = cytotoxicity” value is -19% (inactive).
Take `C1CN(SSN2CCOCC2)CCO1`: the Potency is 54.4 µM (active).
The same measure, in the same setting: with `[Na+]` the entry was “inactive”.
With `CCCCCCOCCOCCO`, the Potency entry was “inactive”.
On the same count and under the same terms, the same measure for `CCCOCCO`: “inactive”.
The same measure, in the same setting: with `O=C(O)COCCN1CCN(C(c2ccccc2)c2ccc(Cl)cc2)CC1` (stereo not given) the entry was “inactive”.
